Laboratory results published in PubChem BioAssay (NCI).
This is part of a sample that, as a whole, favours compounds with a hit. Of some 83,000 tested, about 20% had one in any assay.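 Negative percent growth values reflect cell death: -40 means 40% of the cells present at the start died, and -100 means all died.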 Activity calls are given as the source filed them. The calls were made as follows: active = growth percent below 10; inactive = the rest.

Test system: MDA-MB-468 breast
Assay: NCI-60 one-dose screen, 48 h (100 = growth as untreated, 0 = no growth, -100 = all killed)
Details: 10 µM unless noted

Question: N#CCNc1ccc(C(=O)O)cc1 was tested. Which growth did it give?
Answer: 92.8% (inactive)

Question: COc1ccc(-c2nc(N/N=C/c3ccco3)nc(N3CCOCC3)c2C#N)cc1 was tested. Which growth did it give?
Answer: 36% (inactive)

Question: Which growth does the source give for O=C(C1=Cc2cc3ccccc3n2Cc2cnnn21)c1ccc(F)cc1 here?
Answer: 99.4% (inactive)

Question: How did the growth turn out when O=c1oc2ccc(I)cc2c(=O)n1-c1ccc(F)cc1F was run?
Answer: -8.85% (active)

Question: How did the growth turn out when COc1ccc(CN2c3ccccc3Sc3ccccc32)c(C(F)(F)F)c1 was run?
Answer: 18.8% (inactive)

Question: How did the growth turn out when COc1cc(NC(=O)SC2=NCCS2)cc(OC)c1 was run?
Answer: 93.3% (inactive)

Question: For N[C@@H]1CCC[C@H]1NCCCCN1C(=O)c2cccc3cc([N+](=O)[O-])cc(c23)C1=O, which growth is on record?
Answer: 31.9% (inactive)

Question: How did the growth turn out when CN(C)c1ccc(-c2cc(-c3ccc(Nc4nc(Nc5ccccc5)nc(Nc5ccc(Cl)cc5)n4)cc3)nc(N)n2)cc1 was run?
Answer: 74.3% (inactive)

Question: Which growth does the source give for CC1(C)CC[C@]2(C(=O)N3CCOCC3)CC[C@]3(C)C(=CC[C@@H]4[C@@]5(C)CC[C@H](OC(=O)c6cccnc6)C(C)(C)[C@@H]5CC[C@]43C)[C@@H]2C1 here?
Answer: 45.6% (inactive)

Question: How did the growth turn out when Cc1ccsc1C(NC(=O)c1ccccc1)c1cc(Cl)c2cccnc2c1O (centres undefined) was run?
Answer: 4.52% (active)

Question: For COc1cc(-c2csc(NC(=O)Nc3cc(Cl)cc(Cl)c3)n2)cc(OC)c1OC, which growth is on record?
Answer: -6.75% (active)

Question: Which growth does the source give for CCN(CC)Cc1cc(Nc2c3ccc(Cl)cc3nc3c(C)cccc23)ccc1O here?
Answer: -67% (active)

Question: O=C(CSc1nnc(-c2ccc(Cl)cc2)o1)c1ccccc1 was tested. Which growth did it give?
Answer: 97.1% (inactive)

Question: With Cc1c2ncccc2nc2[nH]c3ccc(OCCN(C)C)cc3c12 as the compound, how does the growth read?
Answer: -34.7% (active)
